Molecules are shown by their SMILES. Results filed as inconclusive are left out. The source made the active and inactive calls. Calls follow the shape of the dose curve; as a rule, active = well fitted activation curve with a large enough effect; inconclusive = small, poorly fitted or top-dose-only effect; inactive = no such curve, though single readings can be large or run the other way.

Arylsulfatase A (Homo sapiens), sequence (P15289 whole entry, looked up): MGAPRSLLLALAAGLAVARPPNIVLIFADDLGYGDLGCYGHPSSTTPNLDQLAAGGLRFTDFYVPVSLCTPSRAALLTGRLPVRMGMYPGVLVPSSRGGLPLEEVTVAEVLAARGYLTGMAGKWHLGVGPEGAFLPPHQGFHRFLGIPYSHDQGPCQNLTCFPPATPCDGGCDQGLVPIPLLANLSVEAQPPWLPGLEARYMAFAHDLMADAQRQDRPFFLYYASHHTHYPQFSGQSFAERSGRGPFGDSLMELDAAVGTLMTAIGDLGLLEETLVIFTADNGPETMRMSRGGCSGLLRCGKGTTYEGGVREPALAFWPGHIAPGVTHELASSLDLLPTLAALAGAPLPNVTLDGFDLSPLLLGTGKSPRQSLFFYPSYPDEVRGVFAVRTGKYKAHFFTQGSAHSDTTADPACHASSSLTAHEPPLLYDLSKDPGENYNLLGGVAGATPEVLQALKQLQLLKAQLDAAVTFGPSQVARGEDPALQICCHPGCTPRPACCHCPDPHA

The assay addresses Arylsulfatase A (Homo sapiens) (UniProt P15289). In words: qHTS screen for enhancers of Arylsulfatase A (ASA1): LOPAC Validation Assay (AID 720538). As to activity change, positive = activation: 0% is about no effect. Conditions: ASA enzyme activity, LOPAC qHTS enhancer assay; series mostly up to 57.5 µM; activity change, positive = activation: at the top concentration. The method in brief: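 First, ASA-I179S fibroblasts from an MLD patient adhered for 6 hrs. Next, compounds were added for 48h. Then pNCS substrate (0.5mM final) with lysis buffer reacted 14h at room temperature before NaOH stop and fluorescence measurement.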
In the case of `C=C1C[C@@]23CC[C@H]4[C@@](C)(CCC[C@@]4(C)C(=O)O)[C@@H]2CC[C@]1(O)C3`, the “activity change, positive = activation” value was 1.09% (inactive).

Take `CCn1c(=O)[nH]c2cc(Cl)c(Cl)cc21`: the “activity change, positive = activation” value was 15.5% (inactive).

Turning to `NC(=Nc1ccccc1)NC(=O)c1nc(Cl)c(N)nc1N`, the “activity change, positive = activation” value was 12.1% (inactive).

As to `CC[C@@H]1Cc2cc(O)ccc2C2=C1c1ccc(O)cc1C[C@H]2CC`, the “activity change, positive = activation” value is -0.214% (inactive).

Take `CCCc1c(OCCCOc2ccc(OCC(=O)O)cc2)ccc(C(C)=O)c1O`: the “activity change, positive = activation” value was -8.9% (inactive).

Regarding `CCOC(=O)C12CC1/C(=N/O)c1ccccc1O2` (stereo unspecified), the “activity change, positive = activation” value was -14% (inactive).

Take `S=C(S)N1CCCC1`: the result was inactive.

As to `CC1=C(/C=C/C(C)=C/C=C/C(C)=C\C(=O)O)C(C)(C)CCC1`, the “activity change, positive = activation” value was 18.8% (inactive).

Take `N#CC(=C(\N)Sc1ccccc1N)/C(C#N)=C(/N)Sc1ccccc1N`: the “activity change, positive = activation” value was -88.4% (inactive).

Turning to `CCCC[C@@]1(C2CCCC2)Cc2cc(OCC(=O)O)c(Cl)c(Cl)c2C1=O`, the “activity change, positive = activation” value is -21.3% (inactive).

Turning to `O=c1cc(O)cc(/C=C/c2ccc(O)c(O)c2)o1`, the “activity change, positive = activation” value was -200% (inactive).

Take `COc1cc(/C=C(\C#N)C(=O)Nc2nnc(C(F)(F)F)s2)ccc1OCc1ccc(C(F)(F)F)cc1C(F)(F)F`: the result was inactive.

For the molecule `CC(=O)O[C@H]1Cc2ccccc2N(C(N)=O)c2ccccc21`, the “outcome” value was “inactive; inhibitor; fitted 0.4256 uM”.

For the molecule `COc1ccc2c(c1)c(CC(=O)O)c(C)n2C(=O)c1ccccc1`, the “activity change, positive = activation” value was 7.82% (inactive).

With `Cc1nc2n(c(=O)c1CCN1CCC(c3noc4cc(F)ccc34)CC1)CCCC2O` (stereo unspecified), the “activity change, positive = activation” value was -60.6% (inactive).

With `CN1CCC2(CCN3CCc4c(oc5ccccc45)C3C2)N(C)C1=O` (stereo unspecified), the outcome was inactive.

As to `C=CC1(C)CC(=O)C2(O)C(C)(O1)C(OC(C)=O)C(O)C1C(C)(C)CCC(O)C12C` (stereo unspecified), the “activity change, positive = activation” value is -3.21% (inactive).

As to `Brc1c(Br)c(Br)c2[nH]cnc2c1Br`, the “outcome” value was “inactive; inhibitor; fitted 8.4921 uM”.

For `Fc1ccc(CN(C2=NCCN2)c2c(Cl)cccc2Cl)cc1`, the “activity change, positive = activation” value is -2.08% (inactive).

In the case of `COc1ccccc1N1CCN(CCCCNC(=O)c2ccc3ccccc3c2)CC1`, the “activity change, positive = activation” value was -4.54% (inactive).

As for `COCc1nc2c([nH]1)c(=O)n(C)c(=O)n2CC(C)C`, the outcome was inactive.

For `c1ccc(C(NCCNC(c2ccccc2)c2ccccc2)c2ccccc2)cc1`, the “activity change, positive = activation” value is -5.94% (inactive).

In the case of `CN1CC(O)C(O)C(O)C1CO` (stereo unspecified), the result was inactive.

`COC(=O)[C@H](NC(=O)c1cc(-c2ccccc2)nc2ccccc12)c1ccccc1`: the “activity change, positive = activation” value was 4.29% (inactive).

Turning to `CCCOC(=O)c1c(-c2ccccc2)nc(CC)c(C(=O)SCC)c1CCC`, the outcome was inactive.

For the molecule `CCCCOC(=O)NS(=O)(=O)c1sc(CC(C)C)cc1-c1ccc(Cn2c(CC)nc3c(C)cc(C)nc32)cc1`, the outcome was inactive.

For the molecule `CN1CCN(c2nc3cc(C(F)(F)F)ccc3n3cccc23)CC1`, the outcome was inactive.

On to `COc1ccc(NC(=O)c2ccc(-c3ccc(-c4noc(C)n4)cc3C)cc2)cc1N1CCN(C)CC1`, for which the outcome was inactive.

As for `c1ccc(C(NCc2cccnc2)(c2ccccc2)c2ccccc2)cc1`, the “activity change, positive = activation” value was -58.3% (inactive).

For the molecule `C/C(=C\c1ccc(C(=O)O)cc1)c1ccc2c(c1)C(C)(C)CCC2(C)C`, the “activity change, positive = activation” value is -0.761% (inactive).

As to `C#CCn1c(=O)c2c(ncn2C)n(C)c1=O`, the “activity change, positive = activation” value is 8.02% (inactive).

As for `O=c1oc(Cl)c(Cl)c2ccccc12`, the outcome was inactive.

For `CC#CCOC(=O)c1c(C)nc2sc3c(c2c1N)CCC(O)C3` (stereo unspecified), the “activity change, positive = activation” value was -0.969% (inactive).

Consider `CCCc1c(-c2ccc(O)cc2)nn(-c2ccc(O)cc2)c1-c1ccc(O)cc1`, for which the “activity change, positive = activation” value was -29.2% (inactive).

With `N[C@@H](Cc1ccc(O)c(I)c1)C(=O)O`, the result was inactive.

On to `O=c1[nH]c(=S)[nH]c(-c2ccccc2)c1Cc1c(O)ccc2ccccc12`, for which the “outcome” value is “inactive; inhibitor; fitted 8.4921 uM”.

(Values after PubChem BioAssay (NCATS).)
